19 molecules from the supplement of paper PMC12632987 can be followed below.

The labels stand for the following.
T1: TRAF2, Q12933
T1 chain: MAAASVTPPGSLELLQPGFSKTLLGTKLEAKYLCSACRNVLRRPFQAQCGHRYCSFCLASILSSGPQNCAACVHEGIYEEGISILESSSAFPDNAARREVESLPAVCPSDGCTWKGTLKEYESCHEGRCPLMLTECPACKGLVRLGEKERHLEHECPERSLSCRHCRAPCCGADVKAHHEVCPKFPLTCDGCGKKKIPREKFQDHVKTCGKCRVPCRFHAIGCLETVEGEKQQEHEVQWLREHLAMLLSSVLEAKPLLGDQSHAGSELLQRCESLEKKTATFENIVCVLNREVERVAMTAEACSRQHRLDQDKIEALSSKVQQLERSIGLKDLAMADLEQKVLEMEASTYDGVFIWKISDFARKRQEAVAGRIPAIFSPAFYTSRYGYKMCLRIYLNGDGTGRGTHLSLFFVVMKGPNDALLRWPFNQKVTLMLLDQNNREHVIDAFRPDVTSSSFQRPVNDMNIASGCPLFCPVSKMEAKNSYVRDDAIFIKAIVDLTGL

B1: traf2_out_19_16_1983 (protein)
chain: AEEEAERLLAEMRRHLDEALRLAEETVANLDKLSRDELMDRLVEISELVRRAQEALQRALELLADDPERRAAIRAEYDERLDRINRLMTKIVDRLLELLK
B2: traf2_out_11_79_931 (protein)
chain: SEKRKELEELIKKALKLVEELIKKLKEGNISEEEFAKTIEEILELLQRAMQLALELGLSDVLVLLSEARRHVLLSRTRNLEELEKAAKYLKEALKELEKE
B3: traf2_out_18_167_1826 (protein)
chain: SEEAEKKINELRDKLIEYSEIRRLALAAIEALRTDPAAAEAALAAVIAALEKVPEFRPDAERLKALPREELPAALEEIAERAQRKMNEIYKEIEEIKKKA
B4: traf2_out_6_3_2531 (protein)
chain: DRESLLADARKVLENMGITTAAELQRLVEAEVRAIRQLISRPDVDRADLAGARSVIALARAMVEVAAETLPDFTPEQQARLQALLAEAEELVRRREEELA
B5: traf2_out_20_3_2095 (protein)
chain: EELEKELEKALKEAAKLIKKAIALADPETAARLEALLKRLKAAEKLPLEDRLVALSAVRRELLALAEEARAAGREELAKLLEEAAEEVNRAMNLAYKIIE
B6: traf2_out_9_17_2611 (protein)
chain: SAEEEELKERLLEAIEEVLKELVEKGYITEEEAEEILKKVKELIEKGASPDEIIAEFLGMIASILLTKSNLSLPEANKIVGEAYRRLQERLEKIEKELAE
B7: traf2_out_16_104_1406 (protein)
chain: AAATQAAFDAIIAELNKIAEELGKIANKIYKKMETASPELKEKLTDALVDASELRRQALEAAVAAAQARATGGDLAAAQATLAELKKKAEEVKKKAEELF
B8: traf2_out_14_149_1255 (protein)
chain: SETEKKRKALEEARALMEEIAAILEAALAAGSTEVDRERLRALVEEARAILREQGFVLGHLLAIEEMLATTEEFTLADIEALLAEVRRAAESLAVLAEML
B9: traf2_out_6_3_2517 (protein)
chain: MEESIRKDARTVLENMGITTVEQLKKLVEANVNAVKKLVSRKDVDRADLAAANSVLNLTRAMVEVAAETLPDLTEEDVKEMNALIDEARELIEKKKKELE
B10: traf2_out_20_38_2040 (protein)
chain: EEEKEEEERLLEIAKKATEVADKTEAWVEEKLAAGVSPEEIIAETKKLITEKLAAIGKEEEAKELIERLDTLAAAGEVRRGVVLVMARAAAIVYQKEQEE
B11: traf2_out_20_3_2223 (protein)
chain: EELKREIEEELRKIEELLEKAKPLLPEEDYKKLKELLEKAREALETDLTDALVYLSELRRLALELAQEARAAGNEELAKLLEEMAERANRAAGLVLKAIE
B12: traf2_out_14_166_1275 (protein)
chain: MSPEEIERIRKIVDELEPLTDAAVARLEAILAANADKLTPEQLARVRALLDLARRNIGSSAINAIREIAAIFAAAGLAEAAAAARALADELEAKLKELNK
B13: traf2_out_18_167_1835 (protein)
chain: EEEKEKKRNELLDEMIDISEHYRAAIEYLELLAKDPKEAEAKKEEYMKKIDKDPELVAKIKEVLALPDEERKKAAKALADEVYDERQKKMQELWDKREAV
B14: traf2_out_20_38_2012 (protein)
chain: SEEEKEKEKEEKLIEHANEAYDRAEAWVAALQAAGKSVAEIAAEAKKRIRELLTAHGLEEEAEELIEDVDRVLDSPDAERLIVQILARAETLVFQKELQK
B15: traf2_out_13_95_1095 (protein)
chain: SAEVAAKINAIADKMLDEVLKILEELLKKMEKAGKLVEEVKEALDLAEKRSINEAIHLLKELAKKYPEFKEEFEEAIKKIEEIKREAGREVAKILKEEEE
B16: traf2_out_15_48_1341 (protein)
chain: SVEELRAVASEIADEIDAAKDAVAAELEALRPSAAPEQRAPLAEAIDAARHGRGQNTVLALLDRLEPLLAPEQAARVAALRDRLRAVVRAASARMAEVLK
B17: traf2_out_18_3_1931 (protein)
chain: SEEERKEVSDKIDEIVDDARARAERELERAREELPEKREEIDRLRAALEAGAAPFGILDALAELYEEAGKEEEAKEIEEYLSEKRKEMQELVDEYEKLIK
B18: traf2_out_11_169_847 (protein)
chain: EQEEKNRQIIDKALELEDKAKEELKKHALALAREAGLDVAEVEAIFEKHKGKSLSAIAAALIRWFREQGKEEAAAAVEAKYEELKEEINKKMTEFLKELE
B19: traf2_out_11_169_812 (protein)
chain: EEKEKNRKINDFALELNDEAKKELLKHAKALAKKAGLDVAEVEAIFEKHKNSSLSAVAAALIAYFKSKGKEEEAAAVLAKYEELKEEINKKVTEKIKELE

The full ranking holds about 1,800 sequences; the median of “median log2 fold change of GCK-ALFA target abundance (FLAG IP / Myc IP barcode read proportion)” is about 0.14, and the lowest 2% start at about -0.84. This excerpt belongs to a sample that is enriched for the lowest values.

This assay deals with T1, TRAF2, Q12933. The experiment in a line: median log2 fold change of GCK-ALFA target abundance (FLAG IP / Myc IP barcode read proportion) (log2 ratio); each designed protein is fused to an ALFA-tag nanobody in HEK293 cells to bring the named protein to FLAG-tagged glucokinase (GCK); Myc marks an untargeted standard; higher = target protein stabilised (more abundant). The settings on record: target protein: 3xFLAG-MCP-GCK-ALFA reporter; HEK293 landing pad (RPLP). In a few lines: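 Sequencing of reverse-transcribed, amplified circular RNA barcodes from anti-FLAG and anti-Myc immunoprecipitates provided the readout for an ALFA-nanobody-fused binder library recombined into HEK293 landing-pad cells. Those cells were induced with 2 μg mL^−1 doxycycline, transfected with a plasmid expressing a FLAG-tagged target and a Myc-tagged standard, and lysed after 48 h. Target abundance is the per-binder median log2 ratio of FLAG to Myc barcode read proportions. Only barcodes at a proportion of ≥10^−7 in both replicates and binders with ≥3 barcodes per replicate were kept, with a 10^−6 pseudocount added before the two replicates were pooled.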
Consider B1, for which the “median log2 fold change” value was -0.215. Then B2, with 0.265. Consider B3, for which the “median log2 fold change” value turned out to be 0.154. Under B4 stands -0.925.

As to B5, the “median log2 fold change” value is -0.0878. Under B6 stands 0.0354.

Turning to B7, the “median log2 fold change” value was found to be 0.196. For B8, the “median log2 fold change” value was -0.105. Consider B9, for which the “median log2 fold change” value was -1.1.

Turning to B10, the “median log2 fold change” value came out at 0.281. On to B11, for which the “median log2 fold change” value was found to be 0.163. Then B12, with 0.268; and B13, with 0.297; and B14, with 0.283. Under B15 stands -0.132. B16: the “median log2 fold change” value was found to be 0.194. Under B17 stands 0.304; under B18, -0.218.

B19: the “median log2 fold change” value came out at 0.302.
